Where “and” joins values, the source holds several entries; their conditions need not be identical. Equal entries are not always repeated. Out of some 5,500 compounds screened, about 2,000 (36%) were called active. About 18% were inconclusive and are not listed. Cut-off read from the data, not from the text of the source: active = normalized growth mostly below about 0.91 (no sharp cut-off); inconclusive = no clear call, values can overlap the other calls; inactive = mostly above about 0.92. The list shows a part of the results.
Experiment: chemical genetic growth profiling, strain panel (AID 1159580);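 note: tested at 20 µM; growth read once vehicle control cultures reached saturation at 30 °C; 1 = growth at the plate median or of vehicle wells; lower values mean less growth of the strain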
Conditions: growth OD

Measured: normalized growth

CN(C)CCCN1c2ccccc2CCc2ccccc21
inactive: S. cerevisiae deletion strains, locus YJR075W, strain HOC1, hits give low values 0.97 | S. cerevisiae deletion strains, locus YKL009W, strain mrt4, hits give low values 0.992 | S. cerevisiae deletion strains, locus YKL068W, hits give low values 0.992 | S. cerevisiae deletion strains, locus YKL085W, strain MDH1 (second series), hits give low values 0.987 | S. cerevisiae deletion strains, locus YKL085W, strain MDH1, hits give low values 0.987 | S. cerevisiae deletion strains, locus YKL160W, strain elf1, hits give low values 1 | S. cerevisiae deletion strains, locus YKR001C, strain vps1, hits give low values 0.988 | S. cerevisiae deletion strains, locus YKR026C, strain gcn3, hits give low values 1.01 | S. cerevisiae deletion strains, locus YKR091W, strain srl3, hits give low values 1.01 | S. cerevisiae deletion strains, locus YLL001W, strain dnm1, hits give low values 0.994 | S. cerevisiae deletion strains, locus YLL026W, hits give low values 0.999 | S. cerevisiae deletion strains, locus YLL041C, strain sdh2, hits give low values 1.01 | S. cerevisiae deletion strains, locus YLR027C, strain aat2, hits give low values 1 | S. cerevisiae deletion strains, locus YLR039C, strain RIC1, hits give low values 1.15 | S. cerevisiae deletion strains, locus YLR058C, strain SHM2, hits give low values 1 | S. cerevisiae deletion strains, locus YLR102C, strain apc9, hits give low values 0.984 | S. cerevisiae deletion strains, locus YLR113W, strain HOG1, hits give low values 1.01 | S. cerevisiae deletion strains, locus YLR221C, strain rsa3, hits give low values 0.98 | S. cerevisiae deletion strains, locus YLR258W, strain gsy2, hits give low values 0.989 | S. cerevisiae deletion strains, locus YLR262C, strain YPT6 (second series), hits give low values 1.04 | S. cerevisiae deletion strains, locus YLR262C, strain YPT6, hits give low values 1.25 | S. cerevisiae deletion strains, locus YLR268W, strain sec22, hits give low values 0.994 | S. cerevisiae deletion strains, locus YLR320W, strain mms22, hits give low values 0.991 | S. cerevisiae deletion strains, locus YLR330W, strain CHS5, hits give low values 1.01 | S. cerevisiae deletion strains, locus YLR342W, strain FKS1 (second series), hits give low values 0.997 | S. cerevisiae deletion strains, locus YLR342W, strain FKS1, hits give low values 1 | S. cerevisiae deletion strains, locus YLR357W, strain rsc2, hits give low values 1.01 | S. cerevisiae deletion strains, locus YLR370C, strain arc18, hits give low values 1.01 | S. cerevisiae deletion strains, locus YLR371W, strain rom2, hits give low values 0.987 | S. cerevisiae deletion strains, locus YLR384C, strain iki3, hits give low values 1.01 | S. cerevisiae deletion strains, locus YLR418C, strain cdc73, hits give low values 0.956 | S. cerevisiae deletion strains, locus YML016C, strain PPZ1, hits give low values 1.01 | S. cerevisiae deletion strains, locus YML032C, strain rad52, hits give low values 0.996 | S. cerevisiae deletion strains, locus YML120C, strain ndi1, hits give low values 0.992 | S. cerevisiae deletion strains, locus YML124C, strain tub3, hits give low values 0.996 | S. cerevisiae deletion strains, locus YMR058W, strain fet3, hits give low values 1.01 | S. cerevisiae deletion strains, locus YMR078C, strain ctf18, hits give low values 0.985 | S. cerevisiae deletion strains, locus YMR125W, strain sto1, hits give low values 1.01 | S. cerevisiae deletion strains, locus YMR129W, hits give low values 1 | S. cerevisiae deletion strains, locus YMR205C, strain PFK2, hits give low values 0.998 | S. cerevisiae deletion strains, locus YMR223W, strain ubp8, hits give low values 0.962 | S. cerevisiae deletion strains, locus YMR231W, strain pep5, hits give low values 0.998 | S. cerevisiae deletion strains, locus YMR263W, strain SAP30, hits give low values 1 | S. cerevisiae deletion strains, locus YMR307W, strain GAS1, hits give low values 1.09 and 0.988 | S. cerevisiae deletion strains, locus YNL067W, strain RPL9B, hits give low values 1 | S. cerevisiae deletion strains, locus YNL071W, strain lat1, hits give low values 1 | S. cerevisiae deletion strains, locus YNL128W, strain TEP1, hits give low values 1 | S. cerevisiae deletion strains, locus YNL153C, strain GIM3, hits give low values 1.01 | S. cerevisiae deletion strains, locus YNL175C, strain NOP13, hits give low values 1 | S. cerevisiae deletion strains, locus YNL183C, strain NPR1, hits give low values 0.942 | S. cerevisiae deletion strains, locus YNL197C, strain WHI3, hits give low values 1 | S. cerevisiae deletion strains, locus YNL209W, strain ssb2, hits give low values 1.03 | S. cerevisiae deletion strains, locus YNL224C, strain SQS1, hits give low values 1.05 | S. cerevisiae deletion strains, locus YNL233W, strain BNI4, hits give low values 1.01 | S. cerevisiae deletion strains, locus YNL248C, strain rpa49, hits give low values 0.988 | S. cerevisiae deletion strains, locus YNL250W, strain rad50, hits give low values 0.987 | S. cerevisiae deletion strains, locus YNL271C, strain bni1, hits give low values 0.993 | S. cerevisiae deletion strains, locus YNL298W, strain CLA4, hits give low values 1 | S. cerevisiae deletion strains, locus YNL307C, strain MCK1, hits give low values 0.982 | S. cerevisiae deletion strains, locus YNL322C, strain KRE1 (second series), hits give low values 0.997 | S. cerevisiae deletion strains, locus YNL322C, strain KRE1, hits give low values 1 and 0.979 | S. cerevisiae deletion strains, locus YNR049C, strain mso1, hits give low values 1.03 | S. cerevisiae deletion strains, locus YNR052C, strain pop2, hits give low values 0.978 | S. cerevisiae deletion strains, locus YOL006C, strain TOP1, hits give low values 0.946 | S. cerevisiae deletion strains, locus YOL012C, strain htz1 0.613 | S. cerevisiae deletion strains, locus YOL147C, strain pex11, hits give low values 0.994 | S. cerevisiae deletion strains, locus YOR001W, strain rrp6, hits give low values 1 | S. cerevisiae deletion strains, locus YOR061W, strain CKA2, hits give low values 1.01 | S. cerevisiae deletion strains, locus YOR069W, strain VPS5, hits give low values 1 | S. cerevisiae deletion strains, locus YOR070C, strain gyp1, hits give low values 1 | S. cerevisiae deletion strains, locus YOR080W, strain dia2, hits give low values 0.995 | S. cerevisiae deletion strains, locus YOR083W, strain WHI5 (second series), hits give low values 1.07 | S. cerevisiae deletion strains, locus YOR083W, strain WHI5, hits give low values 0.995 | S. cerevisiae deletion strains, locus YOR106W, strain vam3, hits give low values 0.997 | S. cerevisiae deletion strains, locus YOR136W, strain idh2, hits give low values 0.999 | S. cerevisiae deletion strains, locus YOR144C, strain elg1, hits give low values 0.992 | S. cerevisiae deletion strains, locus YOR184W, strain ser1, hits give low values 1.02 | S. cerevisiae deletion strains, locus YOR231W, strain MKK1, hits give low values 0.975 | S. cerevisiae deletion strains, locus YOR265W, strain rbl2, hits give low values 1.01 | S. cerevisiae deletion strains, locus YOR270C, strain vph1, hits give low values 0.932 | S. cerevisiae deletion strains, locus YOR290C, strain snf2, hits give low values 1 | S. cerevisiae deletion strains, locus YOR316C, strain cot1, hits give low values 0.993 | S. cerevisiae deletion strains, locus YPL051W, strain arl3, hits give low values 0.992 | S. cerevisiae deletion strains, locus YPL055C, strain LGE1, hits give low values 0.99 and 0.992 | S. cerevisiae deletion strains, locus YPL078C, strain atp4, hits give low values 1.01 | S. cerevisiae deletion strains, locus YPL106C, strain sse1, hits give low values 0.996 | S. cerevisiae deletion strains, locus YPL240C, strain hsp82, hits give low values 1 | S. cerevisiae deletion strains, locus YPL241C, strain CIN2, hits give low values 1.01 | S. cerevisiae deletion strains, locus YPL256C, strain CLN2, hits give low values 0.972 | S. cerevisiae deletion strains, locus YPR119W, strain clb2, hits give low values 0.99 | S. cerevisiae deletion strains, locus YPR141C, strain kar3, hits give low values 0.993 | S. cerevisiae deletion strains, locus YPR163C, strain tif3, hits give low values 0.982 | S. cerevisiae deletion strains, locus YPR167C, strain met16, hits give low values 0.989 | S. cerevisiae deletion strains, strain wtn01, hits give low values 0.988 | S. cerevisiae strains, strain wild type, hits give low values 1.01

— PubChem BioAssay AID1159580 (chemical genetic matrix, 2015)
